This note sets out measurements from PubChem BioAssay (NCI).

Structures are written as SMILES. Compounds without any hit were thinned out: in the full panel of roughly 83,000, 20% have a hit.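 The test compound was applied at a single concentration to cells in 96-well plates for 48 hours, and percent growth was recorded.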 A number with no mark means an inactive call. Activity calls are given as the source filed them. How the source made its calls: active means growth percent below 10; inactive means the rest.

Test systems include HT29 colon; SNB-75 CNS; SNB-19 CNS; U251 CNS; PC-3 prostate; SK-MEL-5 melanoma; UACC-62 melanoma; LOX IMVI melanoma; SK-MEL-28 melanoma; SK-MEL-2 melanoma; EKVX NSCLC; SN12C renal; UO-31 renal; TK-10 renal; ACHN renal; CAKI-1 renal; A498 renal; CCRF-CEM leukemia; MOLT-4 leukemia; SR leukemia.
Holding throughout (assay): NCI-60 one-dose screen, 48 h (100 = growth as untreated, 0 = no growth, -100 = all killed)
Common to all, as to conditions: 10 µM

As to `O=C(Nc1ccncc1)C(=O)c1cn(S(=O)(=O)c2ccc(F)cc2)c2ccccc12`, the growth is 1.81% (active) in the experiment with HT29 colon; 45% in the experiment with SNB-75 CNS; 67.2% with SNB-19 CNS; 19.4% in the experiment with U251 CNS; 27.4% in the experiment on PC-3 prostate; 17.7% in the experiment on SK-MEL-5 melanoma. The growth was 36.1% in the experiment with UACC-62 melanoma; 38.3% with LOX IMVI melanoma; 56.1% in the experiment on SK-MEL-28 melanoma; 11.2% in the experiment on SK-MEL-2 melanoma; 52.1% in the experiment on EKVX NSCLC; 41.9% with SN12C renal. Further, the growth in the experiment with UO-31 renal was 20.6%; with TK-10 renal, 79%; in the experiment on ACHN renal it was 57.7%; with CAKI-1 renal it was 52.9%; in the experiment on A498 renal, 66.2%; with CCRF-CEM leukemia, 43.6%. Moreover, the figures for the growth with MOLT-4 leukemia and with SR leukemia were 25.7% and 2.09% (active), respectively.

On to `CN(C)CCCn1c(=O)c2ccccc2c2cnc3[nH]ccc3c21`, for which the growth is -9.52% (active) in the experiment with HT29 colon; 26.5% in the experiment on SNB-75 CNS; 13.6% in the experiment with SNB-19 CNS; 8.32% (active) with U251 CNS; -9.22% (active) in the experiment with PC-3 prostate; 10.3% with SK-MEL-5 melanoma. For the same compound, the growth with UACC-62 melanoma was -20.2% (active); in the experiment on LOX IMVI melanoma, 1.3% (active); in the experiment on SK-MEL-28 melanoma, 21.1%; in the experiment on SK-MEL-2 melanoma, -8.38% (active); in the experiment on EKVX NSCLC, 10.5%; in the experiment with SN12C renal, 10.2%. The growth with UO-31 renal was 0.877% (active); with TK-10 renal, 8.77% (active); in the experiment with ACHN renal, -1.65% (active); in the experiment on CAKI-1 renal it was 22.5%; in the experiment with CCRF-CEM leukemia, 18.6%; with MOLT-4 leukemia, -5.39% (active). In the experiment on SR leukemia, the growth was -35% (active).

Turning to `Cc1ccc2oc3nc(C)c(C(=O)NCc4ccccc4)cc3c(=O)c2c1`, the growth was 95% in the experiment on HT29 colon; 88% in the experiment on SNB-75 CNS; 83.2% in the experiment with SNB-19 CNS; 79% in the experiment with U251 CNS; 93.5% with PC-3 prostate; 76.9% with SK-MEL-5 melanoma. Besides, the growth in the experiment on UACC-62 melanoma is 25.6%; in the experiment on LOX IMVI melanoma, 68.8%; in the experiment on SK-MEL-28 melanoma, 78.1%; in the experiment on SK-MEL-2 melanoma, 8.63% (active); in the experiment on EKVX NSCLC, 77.1%; in the experiment with SN12C renal it was 96.5%. Besides, the growth was 63% in the experiment on UO-31 renal; 87.2% in the experiment with TK-10 renal; 63.8% with ACHN renal; 60.3% in the experiment on CAKI-1 renal; 104% in the experiment on A498 renal; 76.4% with CCRF-CEM leukemia. In addition, the values for the growth with MOLT-4 leukemia and with SR leukemia were 64.3% and 79.9%, respectively.

In the case of `NC1=NC(=O)C(c2ccccc2)(c2ccccc2)S1`, the growth with HT29 colon is 106%; with SNB-75 CNS, 107%; in the experiment with SNB-19 CNS it was 105%; in the experiment with U251 CNS, 99.4%; in the experiment with PC-3 prostate, 103%; with SK-MEL-5 melanoma it was 110%. For the same compound, the growth is 98.2% in the experiment with UACC-62 melanoma; 101% with LOX IMVI melanoma; 101% in the experiment on SK-MEL-28 melanoma; 101% in the experiment on SK-MEL-2 melanoma; 107% in the experiment with EKVX NSCLC; 106% with SN12C renal. Also, the growth is 73.9% in the experiment on UO-31 renal; 100% with TK-10 renal; 107% in the experiment with ACHN renal; 114% in the experiment with CAKI-1 renal; 106% with A498 renal; 97.1% in the experiment with CCRF-CEM leukemia. Besides, the figures for the growth in the experiment with MOLT-4 leukemia and with SR leukemia were 97.5% and 94.8%, respectively.

For `COc1ccc(C2CC(c3ccc(N(C)C)cc3)=NN2c2ccc(S(N)(=O)=O)cc2)cc1` (stereo not given), the growth with HT29 colon was 29.6%; in the experiment with SNB-75 CNS, 69.6%; with SNB-19 CNS, 66.6%; in the experiment on U251 CNS, 26.6%; with PC-3 prostate, 18.9%; in the experiment on SK-MEL-5 melanoma, 69.4%. In addition, the growth is 62.3% with UACC-62 melanoma; 54.9% with LOX IMVI melanoma; 86.3% in the experiment with SK-MEL-28 melanoma; 79.7% with SK-MEL-2 melanoma; 28.4% in the experiment on EKVX NSCLC; 49.4% with SN12C renal. Also, the growth is 32% in the experiment on UO-31 renal; 44.9% in the experiment on TK-10 renal; 35.2% in the experiment on ACHN renal; 48.2% with CAKI-1 renal; 49.4% in the experiment with CCRF-CEM leukemia.

As to `Clc1ccccc1N=Cc1ccc2c(c1)OCO2`, the growth in the experiment on HT29 colon is 96.3%; with SNB-75 CNS, 95%; in the experiment on SNB-19 CNS, 105%; in the experiment with U251 CNS, 94.9%; in the experiment on PC-3 prostate it was 107%; in the experiment on SK-MEL-5 melanoma, 107%. Also, the growth in the experiment on UACC-62 melanoma is 103%; in the experiment with LOX IMVI melanoma, 98.9%; with SK-MEL-28 melanoma, 110%; in the experiment with SK-MEL-2 melanoma, 108%; in the experiment with EKVX NSCLC, 99.7%; in the experiment with SN12C renal it was 92%. Besides, the growth in the experiment with UO-31 renal was 80%; with TK-10 renal it was 107%; with ACHN renal, 111%; in the experiment with CAKI-1 renal it was 93.6%; in the experiment on A498 renal it was 102%; in the experiment with CCRF-CEM leukemia, 88.8%. For the same compound, the growth with MOLT-4 leukemia was 87.9%; in the experiment on SR leukemia, 89%.

With `COC(=O)C(=C\c1ccc2c(c1)OCO2)/C(=C/c1ccc2c(c1)OCO2)C(=O)OC`, the growth in the experiment on HT29 colon is 88.9%; in the experiment on SNB-75 CNS it was 87.7%; in the experiment with SNB-19 CNS, 106%; with U251 CNS, 98.5%; in the experiment with PC-3 prostate, 93.8%; in the experiment with SK-MEL-5 melanoma it was 101%. Also, the growth in the experiment with UACC-62 melanoma is 98.6%; with LOX IMVI melanoma it was 90.8%; in the experiment with SK-MEL-28 melanoma it was 103%; in the experiment with SK-MEL-2 melanoma it was 102%; in the experiment on EKVX NSCLC, 97%; with SN12C renal, 112%. Besides, the growth in the experiment on UO-31 renal was 90.3%; in the experiment on TK-10 renal, 100%; in the experiment with ACHN renal, 94.3%; with CAKI-1 renal, 94.7%; in the experiment on A498 renal it was 106%; in the experiment with CCRF-CEM leukemia, 101%. Further, the growth with MOLT-4 leukemia is 105%; in the experiment with SR leukemia it was 98.8%.

For the compound `CN(C)c1ccc(Cc2ccc(N(C)C)cc2Cl)c(Cl)c1`, the growth with HT29 colon was 102%; in the experiment with SNB-75 CNS, 77.7%; in the experiment on SNB-19 CNS, 102%; with U251 CNS, 110%; with PC-3 prostate it was 86.8%; in the experiment on SK-MEL-5 melanoma it was 91.9%. Besides, the growth in the experiment on UACC-62 melanoma is 88.6%; in the experiment with LOX IMVI melanoma it was 96%; in the experiment on SK-MEL-28 melanoma, 105%; in the experiment on SK-MEL-2 melanoma, 113%; in the experiment on EKVX NSCLC, 103%; with SN12C renal, 99.2%. The growth in the experiment on UO-31 renal was 67.6%; in the experiment with TK-10 renal it was 88.9%; with ACHN renal, 98.4%; in the experiment with CAKI-1 renal, 99.1%; with CCRF-CEM leukemia, 91.6%; in the experiment on MOLT-4 leukemia, 46%. For the same compound, in the experiment with SR leukemia, the growth was 88.9%.
